The structures appear in SMILES notation. Screen size: about 84,000 compounds; about 110 (0.13%) were called active. The full list was thinned out, with actives kept by preference. Values without a mark were called inactive. No stated cut-off is given here; in the data, active means inhibition above about 30% (passing the limit was not always enough); inactive means the rest.

For this assay, the system named is MgrA (MarR family transcriptional regulator), Staphylococcus aureus Newman. Description: modulators of MgrA DNA binding – biochemical, S. aureus Newman, fluorescence polarization, primary screen (AID 602314).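 Further: 0% = protein plus DNA without compound and 100% = DNA alone without protein; higher means less MgrA bound to DNA so lower polarization.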 The settings on record: active compounds read high, concentration not given here.
As to `CC1CN(S(=O)(=O)c2ccc3c4c(cccc24)C(=O)N3)CC(C)O1` (configuration not stated), the inhibition was 0.25%. Under `CCc1cccc(CC)c1N1C(=O)C(C)=C(C)C1=O` stands -0.9%; under `C=CCNC(=O)c1ccc2nc(-c3ccco3)c(-c3ccco3)nc2c1`, 59.2% (active); under `Cc1cc(C)c(C(=O)N2CCCCC2C)c(C)c1` (configuration not stated), -0.7%. Under `COc1ccccc1NC(=O)C1CC(=O)N(CCc2ccccc2)C(=Nc2ccccc2)S1` (configuration not stated) stands 0.9%. On to `N=C1/C(=C/c2ccc(SCc3ccccc3)o2)C(=O)N=C2SC=CN12`, for which the inhibition was 1.55%. Under `CCCc1c(C)nc2c(C)cccc2c1SCCC(=O)O` stands 0%; under `N=C1/C(=C\c2cccn2-c2ccc3ccccc3c2)C(=O)N=C2SC=NN12`, 4.5%; under `CCN(C(=O)c1cccs1)c1cccc2ccccc12`, -1.8%. Under `COc1ccccc1C=NC12CN3CN(CN(C3)C1)C2` stands 2.95%; under `OC1(C(F)(F)F)CC(c2ccccc2)=NN1c1cccc2cccnc12` (configuration not stated), -1.3%; under `COc1ccc(Nc2nc(Cl)nc(NCCN3CCOCC3)n2)c(OC)c1`, 0.3%. To `C=CCSc1nc2c(c(=O)[nH]c(=O)n2C)n1C/C=C(\C)Cl` belongs 3%. Consider `Cn1c(SCC(=O)NCc2ccc(Cl)cc2)nnc1-c1ccc(Cl)cc1`, for which the inhibition is -0.25%.

Turning to `O=C(Nc1ccccc1C(=O)N1CCCC1)Oc1ccccc1`, the inhibition is -0.95%. Under `CC(=O)Nc1ccc(-c2nnc(-c3ccco3)o2)cc1` stands -3.3%.

As for `O=C1CSC(=S)N1c1ccc(Oc2ccc(Cl)cc2)cc1`, the inhibition is -2.4%. Under `O=[N+]([O-])c1cc(C(F)(F)F)cc([N+](=O)[O-])c1Oc1ccc(Cl)cc1Cl` stands 3.2%. To `O=S(=O)(c1ccc(Br)s1)N1CCCC1` belongs 2.65%. To `Cc1ccc(-c2nn(CCC(=O)NCCN3CCOCC3)c(=O)c3ccccc23)cc1` belongs 0.2%.

Turning to `COCCn1c(N)cc(=O)[nH]c1=S`, the inhibition is 0.65%. Under `CC(C)=CC(=O)Nc1nc2ccc(C)cc2s1` stands 5.35%; under `O=C1/C(=C\c2cccs2)SC(=S)N1CCCC(=O)N1CCCc2ccccc21`, 2.75%. `N=Cc1c(O)n(-c2ccccc2)c2ccccc12`: the inhibition is 4.8%. As for `O=c1c2c3c(sc2ncn1Cc1nn[nH]n1)CCCC3`, the inhibition is -0.2%. To `CCOC(=O)c1sc(NC(=O)c2sc3ccccc3c2Cl)nc1-c1ccccc1` belongs -3.1%; to `CC(=O)Oc1ccc(OC(C)=O)c2c1C1C=CC2CC1`, -2.5%. On to `CCn1cc(S(=O)(=O)Nc2cc(C)on2)cn1`, for which the inhibition is -2.15%. Take `CC1CCCCN1C(=O)c1ccccc1F` (configuration not stated): the inhibition was -1.4%. Under `Cc1ccc(-c2noc(CN(C)C(=O)Nc3ccc(Cl)cc3)n2)cc1` stands 0.05%. To `CN(C(=O)CSc1nncc(=O)[nH]1)c1ccccc1` belongs -1.65%. Under `Cc1ccccc1Cn1nnc(-c2ccncc2)n1` stands -3.5%; under `CC1(C)CC(=O)C2=C(C1)OC1=C(C(=O)CC(C)(C)C1)C2c1cn(Cc2ccc(Cl)cc2Cl)nc1-c1ccccc1`, -0.5%.

Turning to `COc1ccc(O)c(/C=N/NC(=O)c2ccn(Cc3ccc(Cl)cc3)n2)c1`, the inhibition is 2.4%. To `CCOc1ccc(NC(=O)c2cc(-c3ccc(OC)c(OC)c3)nc3ccccc23)c([N+](=O)[O-])c1` belongs -1.4%; to `O=C(CN1CCN(c2cccc(Cl)c2)CC1)c1ccc(Cl)cc1`, 6.3%; to `CC(C)(C)C/C(=N/O)c1ccccc1`, 0.2%. Under `c1ccc(NC2CCCCC2)cc1` stands -1.2%; under `COc1cccc2c1NC(c1cccc(Cl)c1Cl)C1CC=CC21` (configuration not stated), -1.1%. To `O=C(NN=c1c(=O)c2ccccc2c1=O)c1ccncc1` belongs 1.9%; to `O=C(O)COc1ccc(NC(=O)c2ccccc2F)cc1`, -2.2%.

Turning to `Cc1ccc2sc(-c3ccc(NC(=O)C(C)C)cc3)nc2c1`, the inhibition was -2.5%. Under `CCN(CC)C(=O)CSc1nc2ccccc2cc1C` stands 0.6%; under `CC1CCCN(c2ncccc2C(=O)NCC2CCCO2)C1` (configuration not stated), 1.1%; under `CC1=C(C(=O)OCC2CCCCC2)C(c2ccccc2OCc2ccccc2)NC(=O)N1` (configuration not stated), -1.8%. To `COC(=O)C1=C(C)NC2=C(C(=O)CC(c3ccc(Cl)cc3)C2)C1c1ccc(OC(C)=O)c(OC)c1` (configuration not stated) belongs -2.1%; to `C=CCNC(=O)c1ccc(OCC=C)cc1`, 0.4%; to `CSc1noc(-c2ccc(C(C)(C)C)cc2)c1C#N`, 4.25%. To `COc1cccc(CC(=O)Nc2ccc(-c3csc(C)n3)cc2)c1` belongs -0.65%; to `NC(=S)C1(c2ccc(Cl)cc2Cl)CC1`, -0.5%; to `CC(C)(C)c1ccc(NC(=O)COC(=O)c2ccc(F)cc2F)cc1`, 4.8%. Take `CCOc1ccc(CC(C(=O)O)C(=O)O)cc1`: the inhibition was 0.1%.

As to `O=C(c1ccc(F)cc1)c1c[nH]c(C(=O)NCc2ccc(F)cc2)c1`, the inhibition was -2.05%. Under `O=C(O)CNC(=O)c1ccc(Cl)c(Cl)c1` stands -1.25%; under `CSc1ncc(Br)c(C(=O)O)n1`, -4.9%; under `O=C(c1ccc(Br)cc1)c1cc2cc(Br)cc(Br)c2o1`, 1.1%. `Cc1nc2ccc(C(=O)OCCC(F)(F)F)cc2[nH]1`: the inhibition was -0.25%. Under `CCOC(=O)c1sc(NC(C)=O)c(C#N)c1C` stands -2.1%.

Regarding `N#CC(=C1C(=O)c2ccccc2C1=O)c1nc2ccccc2[nH]1`, the inhibition is 59.7% (active).

For the compound `O=c1[nH]nc(-c2ccccc2)[nH]1`, the inhibition was -1.6%. Under `CN(C(=O)c1cc2nc(-c3ccco3)cc(C(F)(F)F)n2n1)c1ccc(OC(F)(F)F)cc1` stands -0.95%; under `CN(Cc1ccccc1)C(=O)c1cccc(-c2nnc(-c3ccccc3)o2)c1`, 1.3%. To `S=C(Nc1ccc2[nH]ccc2c1)NC1CC2C=CC1C2` (configuration not stated) belongs -0.05%; to `Cc1nc2onc(OCC(=O)OCc3ccccc3)c2c(C)c1C`, 0.6%. Under `COC(=O)c1cccnc1NC(=S)NC(C)C` stands 3.15%; under `Cn1nnc(NC(=O)COc2ccccc2)n1`, -1.4%; under `COc1cccc(O)c1C(=O)NCC(=O)O`, -1.1%.

The values above are taken from PubChem BioAssay AID602314 (ICCB-Longwood Screening Facility, Harvard Medical School, 2012).
